Reference: PubChem BioAssay AID1159580 (chemical genetic matrix, 2015)
Among all 5,500 compounds or so, about 2,000 (36%) were called active. Not shown: some 18% with an inconclusive outcome. No stated cut-off is given here; in the data, active means normalized growth mostly below about 0.91 (no sharp cut-off); inconclusive means no clear call, values can overlap the other calls; inactive means mostly above about 0.92. The list shows a part of the results.

Assay: chemical genetic growth profiling, strain panel (AID 1159580);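 further: tested at 20 µM; growth read once vehicle control cultures reached saturation at 30 °C; 1 = growth at the plate median or of vehicle wells; lower values mean less growth of the strain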
Conditions: S. cerevisiae deletion strains, growth OD
[1] = locus YHR030C, strain SLT2, active compounds read low
[2] = locus YHR079C, strain IRE1, active compounds read low
[3] = locus YJL095W, strain BCK1, active compounds read low
[4] = locus YJR066W, strain TOR1, active compounds read low
[5] = locus YLR113W, strain HOG1, active compounds read low
[6] = locus YNL183C, strain NPR1, active compounds read low
[7] = locus YOR231W, strain MKK1, active compounds read low
[8] = locus YPL256C, strain CLN2, active compounds read low
[9] = locus YAL040C, strain CLN3, active compounds read low
[10] = locus YCL061C, strain MRC1 (second series), active compounds read low
[11] = locus YDR150W, strain NUM1, active compounds read low
[12] = locus YDR363W, strain ESC2, active compounds read low
[13] = locus YER002W, strain NOP16, active compounds read low
[14] = locus YMR263W, strain SAP30, active compounds read low
[15] = locus YMR307W, strain GAS1, active compounds read low
[16] = locus YNL128W, strain TEP1, active compounds read low
[17] = locus YNL153C, strain GIM3, active compounds read low
[18] = locus YNL175C, strain NOP13, active compounds read low
[19] = locus YNL197C, strain WHI3, active compounds read low
[20] = locus YNL224C, strain SQS1, active compounds read low
[21] = locus YOR083W, strain WHI5 (second series), active compounds read low
[22] = locus YJR075W, strain HOC1, active compounds read low
[23] = locus YPL055C, strain LGE1, active compounds read low
[24] = locus YPL241C, strain CIN2, active compounds read low
[25] = locus YNL322C, strain KRE1, active compounds read low

Measured: normalized growth

C[N+]12CC[C@@]34c5ccccc5N5C(=O)CC6OCC=C(C1)[C@H](CC32)[C@@H]6C54 (some centres not stated)
inactive: [1] 1.02 | [2] 1 | [3] 0.99 | [4] 0.942 | [5] 0.995 | [6] 0.933 | [7] 0.998 | [8] 0.986

N[C@@H](Cn1cc(I)c(=O)[nH]c1=O)C(=O)O
inactive: [9] 0.979 | [10] 0.992 | [11] 0.988 | [12] 1.01 | [13] 0.979 | [14] 1 | [15] 0.992 | [16] 0.977 | [17] 1.03 | [18] 0.993 | [19] 1 | [20] 0.99 | [21] 0.998

CCCn1c(=O)[nH]c(=O)c2[nH]cnc21
inactive: [9] 1.05 | [10] 1.01 | [12] 1.02 | [13] 0.999 | locus YGR229C, strain SMI1, active compounds read low 1 | [22] 1 | [18] 1.01 | [19] 1.01 | [20] 1 | [21] 1 | [23] 1.02 | [24] 1.01

O=c1[nH]c(=O)n([C@H]2C[C@H](O)[C@@H](CO)O2)cc1/C=C/Br
inactive: locus YAL013W, strain DEP1, active compounds read low 1.02 | [9] 0.98 | [10] 1 | [11] 0.994 | [12] 1.03 | [13] 0.977 | [14] 0.998 | [15] 1.01 | [16] 0.944 | [17] 0.999 | [18] 0.964 | [19] 0.936 | [20] 0.994 | [25] 0.999 | [21] 0.999 | [23] 0.998 | [24] 0.99

COc1ccc(CCCOc2cc(CCn3ccnc3)ccc2OC)cc1
inactive: [13] 1.03

CCCCOc1cc(CC2CNC(=O)N2)ccc1OC (configuration not stated)
inactive: locus YAL021C, strain ccr4, active compounds read low 0.939 | locus YAL026C, strain drs2, active compounds read low 1 | locus YAL030W, strain snc1, active compounds read low 1.01 | [9] 1.08 | locus YBL061C, strain skt5, active compounds read low 0.998 | locus YBR009C, strain hhf1, active compounds read low 1.06 | locus YBR023C, strain chs3, active compounds read low 0.992 | locus YBR171W, strain sec66, active compounds read low 0.984 | locus YBR231C, strain swc5, active compounds read low 1.01 | locus YBR279W, strain paf1, active compounds read low 0.999 | locus YCL011C, strain gbp2, active compounds read low 0.984 | locus YCL016C, strain dcc1, active compounds read low 1 | [10] 1 | locus YCL061C, strain MRC1, active compounds read low 0.985 | locus YCL069W, strain vba3, active compounds read low 0.994 | locus YCR088W, strain abp1, active compounds read low 0.987 | locus YDL005C, strain med2, active compounds read low 0.986 | locus YDL040C, strain nat1, active compounds read low 0.999 | locus YDR001C, strain nth1, active compounds read low 0.988 | locus YDR069C, strain doa4, active compounds read low 1.01 | locus YDR137W, strain rgp1, active compounds read low 0.971 | [11] 1.01 | locus YDR159W, strain sac3, active compounds read low 1.07 | locus YDR195W, strain ref2 0.992 | locus YDR297W, strain sur2, active compounds read low 0.993 | locus YDR334W, strain swr1, active compounds read low 0.968 | locus YDR335W, strain msn5, active compounds read low 0.98 | locus YDR392W, strain spt3, active compounds read low 0.975 | locus YEL003W, strain gim4, active compounds read low 0.998 | locus YEL037C, strain rad23, active compounds read low 0.994 | locus YEL061C, strain CIN8 (second series), active compounds read low 0.981 | [13] 1.01 | locus YER015W, strain faa2, active compounds read low 0.994 | locus YER016W, strain bim1, active compounds read low 1.01 | locus YER111C, strain swi4, active compounds read low 1.01 | locus YER155C, strain BEM2 (second series), active compounds read low 1.04 | locus YFR010W, strain ubp6, active compounds read low 0.994 | locus YGL167C, strain pmr1, active compounds read low 1 | locus YGL173C, strain kem1, active compounds read low 0.991 | locus YGL227W, strain vid30, active compounds read low 1 | locus YGL240W, strain doc1, active compounds read low 1.04 | locus YGL253W, strain hxk2, active compounds read low 0.999 | locus YHR013C, strain ard1, active compounds read low 0.979 | locus YHR027C, strain rpn1, active compounds read low 0.992 | [1] 0.97 | [2] 0.973 | locus YHR142W, strain chs7, active compounds read low 0.914 | locus YJL092W, strain hpr5, active compounds read low 0.967 | locus YJL095W, strain BCK1 (second series), active compounds read low 0.989 | [3] 0.978 | locus YJL115W, strain asf1, active compounds read low 0.99 | locus YJL129C, strain trk1, active compounds read low 0.965 | locus YJL154C, strain vps35, active compounds read low 0.993 | locus YJL164C, strain tpk1, active compounds read low 0.972 | locus YJL166W, strain qcr8, active compounds read low 0.996 | locus YJL187C, strain SWE1, active compounds read low 0.998 | [4] 0.935 | [22] 1.01 | locus YKL160W, strain elf1, active compounds read low 0.954 | locus YKR026C, strain gcn3, active compounds read low 0.981 | locus YKR091W, strain srl3, active compounds read low 0.989 | locus YLL001W, strain dnm1, active compounds read low 0.988 | locus YLL026W, active compounds read low 0.998 | locus YLL041C, strain sdh2, active compounds read low 0.984 | locus YLR027C, strain aat2, active compounds read low 0.982 | [5] 0.978 | locus YLR221C, strain rsa3, active compounds read low 0.971 | locus YLR258W, strain gsy2, active compounds read low 1.02 | locus YLR262C, strain YPT6 (second series), active compounds read low 1 | locus YLR320W, strain mms22, active compounds read low 1.02 | locus YLR342W, strain FKS1, active compounds read low 1 | locus YLR357W, strain rsc2, active compounds read low 1.02 | locus YLR370C, strain arc18, active compounds read low 0.978 | locus YLR384C, strain iki3, active compounds read low 0.993 | locus YML120C, strain ndi1, active compounds read low 0.968 | locus YMR058W, strain fet3, active compounds read low 0.978 | locus YMR125W, strain sto1, active compounds read low 1.02 | locus YMR129W, active compounds read low 0.992 | locus YMR205C, strain PFK2, active compounds read low 1.06 | locus YMR231W, strain pep5, active compounds read low 1 | locus YNL071W, strain lat1, active compounds read low 0.987 | [16] 1.01 | [18] 1.02 | [6] 0.956 | [19] 1.03 | locus YNL209W, strain ssb2, active compounds read low 1 | [20] 1.01 | locus YNL248C, strain rpa49, active compounds read low 0.93 | locus YNL322C, strain KRE1 (second series), active compounds read low 0.987 | [25] 1.02 | locus YNR049C, strain mso1, active compounds read low 0.992 | locus YOR001W, strain rrp6, active compounds read low 0.951 | locus YOR070C, strain gyp1, active compounds read low 1.01 | locus YOR080W, strain dia2, active compounds read low 0.99 | [21] 1 | locus YOR083W, strain WHI5, active compounds read low 0.944 | locus YOR106W, strain vam3, active compounds read low 0.958 | [7] 0.976 | locus YOR265W, strain rbl2, active compounds read low 0.998 | locus YOR270C, strain vph1, active compounds read low 0.94 | locus YOR290C, strain snf2, active compounds read low 0.987 | locus YPL051W, strain arl3, active compounds read low 0.963 | locus YPL078C, strain atp4, active compounds read low 0.921 | locus YPL106C, strain sse1, active compounds read low 1.04 | locus YPL240C, strain hsp82, active compounds read low 0.99 | [8] 0.948
